The list is not random: actives were taken first. Their share in the collection is about 2.4%.
FEN1 inh – human FEN1 inhibition; Recombinant FEN1 flap cleavage, fluorescence, 15 min; AID 588795; P39748; hit rate 0.35% among 390,000; Potency, µM (top dose mostly 114 µM), without a hit: at the top dose activity change, negative = inhibition, actives largely listed as inhibitors; note: potency is the fitted concentration of half-maximal effect; % is set by controls: 0 for no effect and ±100 for the full control effect; nearly all actives have a fitted effect of over 65% in size
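Nuclease activity of 10 nM FEN1 was measured after 15 min of room-temperature exposure to titrated compounds, by adding 50 nM flap substrate and reading plates at 0 and 15 min.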
PGK inhibitor – blocks T. brucei phosphoglycerate kinase; PGK/GAPDH coupled, Kinase-Glo luminescence, 60 min; Potency, µM (highest dose often 57.5 µM), for the others: top-dose activity change, negative = inhibition, hits mostly inhibitors; hit rate 0.043% among 380,000; AID 602233; note: potency is the fitted concentration of half-maximal effect; % is set by controls: 0 for no effect and ±100 for the full control effect; nearly all actives have a fitted effect of over 60% in size
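Recombinant glycosomal PGK reaction used 1,3-bisphosphoglycerate generated in-well by GAPDH (100nM final) in 100mM TEA pH 7.6, 5mM MgCl2, 0.01% Tween-20. After 60 minutes at room temperature, ATP was read by Kinase-Glo Plus luminescence end-point.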
POLI inh – blocks human DNA polymerase iota activity. Potency, µM (highest dose often 115 µM), without a hit: at the highest dose activity, negative = inhibition, hits mostly inhibitors. hit rate 1% among 390,000. Pol iota fluorescent replication assay, 10 min. Q9UNA4; note: potency is the fitted concentration of half-maximal effect
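Fluorescent replication assay read twice, at 0 min and 10 min after adding 50 nM (final) substrate. Enzyme (10 nM) and compounds were first incubated 15 min at room temperature; enzyme-free buffer wells were negative controls.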
POLB inh – DNA polymerase beta (human) inhibition | P06746 | Pol beta primer extension/strand displacement, fluorescence kinetic | Potency, µM (doses to about 114 µM), for inactives: at the highest dose activity change, negative = inhibition, hits mostly inhibitors | hit rate 1.3% among 340,000; note: potency is the fitted concentration of half-maximal effect; % is set by controls: 0 for no effect and ±100 for the full control effect
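10 nM enzyme + cpd, 15 min RT; start with substrate 50 nM final; read 0 min and after 10 min RT. Corrected, normalized data; 4-parameter Hill curve fit.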
Pol eta inh-1 – DNA polymerase eta (human) inhibition | hit rate 1.2% among 390,000 | Q9Y253 | recombinant Pol eta, fluorescent DNA replication assay | Potency, µM (highest dose often 114 µM), without a hit: at the top dose activity change, negative = inhibition, hits mostly inhibitors; note: potency is the fitted concentration of half-maximal effect; % is set by controls: 0 for no effect and ±100 for the full control effect
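Pol eta (10 nM) was preincubated with compounds for 15 min at room temperature, after which fluorescent replication substrate (50 nM final) was added to start the reaction. Fluorescence was read kinetically at 0 and 10 min.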
Pol kappa inh-1 – inhibitors of human DNA polymerase kappa; Q9UBT6; purified Pol kappa, fluorescent DNA synthesis assay, 10 min; Potency, µM (series often up to 107 µM), without a hit: top-dose activity, negative = inhibition, hits mostly inhibitors; hit rate 0.53% among 400,000; AID 588579; note: potency is the fitted concentration of half-maximal effect; % is set by controls: 0 for no effect and ±100 for the full control effect
Target sequence (Q9UBT6 whole entry, looked up): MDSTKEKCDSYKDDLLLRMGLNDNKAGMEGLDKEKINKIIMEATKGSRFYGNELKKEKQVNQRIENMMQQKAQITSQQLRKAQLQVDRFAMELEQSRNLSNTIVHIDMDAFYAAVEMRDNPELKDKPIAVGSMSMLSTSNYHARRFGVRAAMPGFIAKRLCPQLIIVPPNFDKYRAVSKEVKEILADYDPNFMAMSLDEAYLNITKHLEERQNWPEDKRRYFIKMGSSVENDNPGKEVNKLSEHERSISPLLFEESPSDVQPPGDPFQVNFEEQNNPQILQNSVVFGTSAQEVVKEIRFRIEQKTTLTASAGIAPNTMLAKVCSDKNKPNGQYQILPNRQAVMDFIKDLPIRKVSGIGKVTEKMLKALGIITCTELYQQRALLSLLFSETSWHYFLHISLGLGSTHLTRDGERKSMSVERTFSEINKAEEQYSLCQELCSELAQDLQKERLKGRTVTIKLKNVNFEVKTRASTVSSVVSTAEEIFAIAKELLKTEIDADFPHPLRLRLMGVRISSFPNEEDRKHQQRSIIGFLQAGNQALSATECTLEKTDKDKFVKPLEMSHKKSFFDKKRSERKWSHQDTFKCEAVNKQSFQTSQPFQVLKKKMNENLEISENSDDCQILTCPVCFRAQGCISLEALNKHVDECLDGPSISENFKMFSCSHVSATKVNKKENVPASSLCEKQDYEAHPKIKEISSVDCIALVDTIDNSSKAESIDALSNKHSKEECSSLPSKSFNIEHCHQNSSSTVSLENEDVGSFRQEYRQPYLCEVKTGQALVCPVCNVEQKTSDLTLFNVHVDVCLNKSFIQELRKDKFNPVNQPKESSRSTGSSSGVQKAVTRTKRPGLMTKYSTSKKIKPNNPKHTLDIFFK
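50 nM final substrate added after 15 min RT preincubation of 10 nM Pol kappa with compound; fluorescence read at 0 and 10 min.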
GALK confirm – galactokinase (human) inhibition, confirmation. shares compounds with Pol eta inh-1. purified GALK, Kinase-Glo ATP depletion luminescence. Potency, µM (top dose mostly 115 µM), for inactives: at the highest dose activity, negative = inhibition, most hits filed as inhibitors. hit rate 70% among 150. AID 2015
GALK redox cs – counter-screen for GALK inhibitors: redox cycling H2O2 generation | Phenol red-HRP H2O2 redox cycling, absorbance 600 nm | AID 2035 | shares compounds with Pol eta inh-1 | Potency, µM (highest dose often 115 µM), inactives show at the top dose activity change, negative = H2O2 signal, hits mostly inhibitors | hit rate 40% among 150
HEK293 viability – reduces HEK-293 cell viability in GALK counter-screen; shares compounds with Pol eta inh-1; HEK-293 viability, ATP luminescence (CellTiter-Glo), 24/48 h; Potency, µM (series often up to 46.1 µM), for inactives: at the top dose activity change, negative = cytotoxicity, hits mostly inhibitors; hit rate 10% among 170; AID 2547; note: potency is the fitted concentration of half-maximal effect; % is set by controls: 0 for no effect and ±100 for the full control effect
Pol kappa inh-2 – Pol kappa (human) inhibition, cherry-pick confirmation; shares compounds with Pol eta inh-1; purified Pol-kappa, fluorescent strand-displacement substrate; Potency, µM, usual class: inhibitors; hit rate 76% among 920; AID 720501; note: potency is the fitted concentration of half-maximal effect
Pol eta inh-2 – confirmation of human DNA polymerase eta inhibitors. shares compounds with Pol eta inh-1. Pol eta primer extension, TAMRA/BHQ fluorescence, 10 min. Potency, µM, hits mostly inhibitors. hit rate 64% among 2,600. AID 720502; note: potency is the fitted concentration of half-maximal effect
An asterisk follows results filed as active; i = inactive; ? = inconclusive; / = no result shown; [ ] = remark or other dose. Calls come from the whole dose curve; as a rule, active = well fitted curve in the direction sought with a large enough effect; inconclusive = small, poorly fitted or top-dose-only effect, or another doubt; inactive = no such curve, though single readings can be large; an effect the other way counts as inactive or inconclusive.

SMILES | FEN1 inh | PGK inhibitor | POLI inh | POLB inh | Pol eta inh-1 | Pol kappa inh-1 | Pol eta inh-2 | others
Cc1ccc(-c2csc(NS(=O)(=O)c3cccc(F)c3)n2)o1 | -23% | -6% | ? | / | 25µM* | ? | ?
COc1cccc(N2CCN(C(=O)c3ccc(CS(=O)c4cccc(Cl)c4)o3)CC2)c1 (stereo unspecified) | -5% | -7% | 21% | -8% | -22% | -13% | /
CC[n+]1c(/C=C/Nc2ccccc2)sc2ccccc21 | -9% | -6% | ? | 0% | -8% | -23% | /
CC(C)(C)n1ncc2c(=O)n(Cc3cccc(Oc4ccccc4)c3)cnc21 | 5% | / | 2% | / | / | 10% | /
COc1ccc(-n2c(C)cc(/C=C3\C(=N)N4N=C(CC(=O)N5CCOCC5)SC4=NC3=O)c2C)c(OC)c1 | 7% | i | 45µM* | ? | 40µM* | ? | ?
COc1cccc(NS(=O)(=O)c2ccc3[nH]cc(C(=O)N(C)C4CCCCC4)c(=O)c3c2)c1 | 4% | -8% | ? | -12% | 56µM* | -6%[60.1 µM] | ? | Pol kappa inh-2=?
Cc1cccc(-n2c3nc(=O)[nH]c(=O)c-3cc3cc([N+](=O)[O-])ccc32)c1 | ? | -12% | ? | 29% | 20µM* | -11% | 48*
Cc1c(C(=O)Nc2cccc(F)c2)oc2c1-c1nn(Cc3c(F)cccc3Cl)cc1CC2 | 3% | -4% | 21% | 1% | 89µM* | 4% | / | Pol kappa inh-2=47*
CC#CCCCC(=O)Nc1cccc(C(=O)O)c1 | -11% | -6% | ? | 4% | 14µM* | ? | ?
CC(=O)NCCNC(=O)c1ccc(Cn2c(=O)[nH]c3ccsc3c2=O)cc1 | 12% | -4% | 21% | 56% | -24% | 0% | /
Cc1cc(SCC(=O)N/N=C/c2ccc(O)c(O)c2)nc2ccccc12 | ? | -6% | 50µM* | 8.9µM* | 20µM* | ? | 38*
CCOC(=O)c1c2c(n(Cc3ccccc3)c1C)C(=O)C(=O)c1ccccc1-2 | -16% | -11% | 40µM* | / | 8.9µM* | -24% | 85*
CCOC(=O)c1c(Nc2ccc(OC)cc2)nnc(-c2ccccc2)c1-c1ccccc1 | 10% | -10% | 21% | 1% | -19% | 8% | /
CC1CCCCN1C(=O)Cn1c(=O)n(-c2ccc(Cl)cc2)c(=O)c2c3c(sc21)CCC3 (stereo unspecified) | -15% | i | -19% | 10% | -6% | 1% | /
COc1cc(CC(=O)OCC(=O)NCc2ccco2)cc(OC)c1OC | 4% | -17% | ? | / | 50µM* | -26% | ?
Cc1ccc(S(=O)(=O)/C=C\C#N)cc1 | / | / | / | / | / | -1%[19.4 µM] | /
O=C(Cc1ccc(Br)cc1)N/N=C/c1ccc(-c2cccc(C(=O)O)c2)o1 | -2% | -13% | 23% | ? | 22µM* | ? | 30*
CC(=O)c1cccc(Nc2cc(C)nc3nc(-c4ccccc4C)nn23)c1 | 10% | 6% | 23% | 3% | -6% | -12% | /
Cc1nc2cnc(Oc3cccc(Cl)c3)nc2n(Cc2ccc(F)cc2)c1=O | / | / | / | / | / | -3%[60.1 µM] | /
N#CCSc1nnc(SCC#N)s1 | -6% | -4% | ? | ? | 20µM* | ? | 76*
Oc1ccccc1C=NN=Cc1c(O)ccc2ccccc12 | -4% | -4% | 1% | / | -10% | -11% | /
COc1ccccc1CNc1cc(-c2ccccc2C(F)(F)F)ncn1 | / | / | / | / | / | 1%[60.1 µM] | /
COc1ccc(N(C(=O)c2ccc(C(C)(C)C)cc2)S(=O)(=O)c2ccc(Cl)cc2)cc1 | ? | 5% | 17% | 24% | -13% | -13% | /
CN(C)c1ccc(C=C2c3ccccc3-c3ccccc32)cc1 | -3% | / | 2% | / | / | -21% | /
Cc1ccccc1NS(=O)(=O)c1ccc2[nH]cc(C(=O)N3CCCC3)c(=O)c2c1 | 4% | -6% | ? | ? | 89µM* | 5%[60.1 µM] | ?
SMILES | FEN1 inh | PGK inhibitor | POLI inh | POLB inh | Pol eta inh-1 | Pol kappa inh-1 | Pol eta inh-2 | others
COc1ccccc1/C=C/C=c1\sc2nc(=O)c(Cc3ccccc3)nn2c1=O | 79µM* | -15% | 4.5µM* | ? | 20µM* | 35µM* | 38*
N#Cc1ccc(/C=N/NC(=S)Nc2ccc(S(=O)(=O)N3CCOCC3)cc2)cc1 | -3% | i | 23% | -2% | -17% | -2% | /
Cc1ccc(S(=O)(=O)C(CNC(=O)Cc2ccc(Cl)cc2)c2cccs2)cc1 (stereo unspecified) | -20% | 9% | -6% | 41% | -14% | -24%[60.1 µM] | /
Cc1cc(OC(C)C(=O)NC(Cc2c[nH]c3ccc(O)cc23)C(=O)O)c2c(C)c(C)c(=O)oc2c1 (stereo unspecified) | -16% | -8% | ? | ? | ? | -25% | ?
O=C(O)c1ccc(N/N=C/c2cc3ccccc3nc2Cl)cc1 | ? | -9% | 10% | -28% | 45µM* | -24% | ?
O=C(C=Cc1ccco1)c1cc(Cl)ccc1O | -8% | -6% | -18% | / | ? | -11% | /
Cc1cccc(Cn2c(C)c(C)c3cc(C(=O)NCc4ccco4)ccc32)c1 | 8% | -9% | -10% | ? | 79µM* | -15% | ?
Cn1c(SCC(=O)Nc2ccccc2)nnc1-c1ccccc1 | 12% | 3% | 12% | -10% | -7% | -7%[60.1 µM] | /
